Results reported in PubChem BioAssay AID1159580 (chemical genetic matrix, 2015).
Among all 5,500 compounds or so, about 2,000 (36%) were called active. Roughly 18% stayed inconclusive and do not appear here. No stated cut-off is given here; in the data, active means normalized growth mostly below about 0.91 (no sharp cut-off); inconclusive means no clear call, values can overlap the other calls; inactive means mostly above about 0.92. The list shows a part of the results.

Test: chemical genetic growth profiling, strain panel (AID 1159580);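 further: tested at 20 µM; growth read once vehicle control cultures reached saturation at 30 °C; 1 = growth at the plate median or of vehicle wells; lower values mean less growth of the strain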
Conditions: growth OD
[1] = S. cerevisiae deletion strains, locus YAL013W, strain DEP1, hits give low values
[2] = S. cerevisiae deletion strains, locus YBR229C, strain ROT2, hits give low values
[3] = S. cerevisiae deletion strains, locus YDL101C, strain DUN1, hits give low values
[4] = S. cerevisiae deletion strains, locus YDL134C, strain PPH21, hits give low values
[5] = S. cerevisiae deletion strains, locus YDR150W, strain NUM1, hits give low values
[6] = S. cerevisiae deletion strains, locus YEL061C, strain CIN8, hits give low values
[7] = S. cerevisiae deletion strains, locus YGR078C, strain PAC10, hits give low values
[8] = S. cerevisiae deletion strains, locus YHR030C, strain SLT2, hits give low values
[9] = S. cerevisiae deletion strains, locus YHR087W, strain rtc3, hits give low values
[10] = S. cerevisiae deletion strains, locus YJR043C, strain POL32, hits give low values
[11] = S. cerevisiae deletion strains, locus YJR075W, strain HOC1, hits give low values
[12] = S. cerevisiae deletion strains, locus YLR039C, strain RIC1, hits give low values
[13] = S. cerevisiae deletion strains, locus YLR058C, strain SHM2 (second series), hits give low values
[14] = S. cerevisiae deletion strains, locus YLR085C, strain ARP6, hits give low values
[15] = S. cerevisiae deletion strains, locus YLR262C, strain YPT6, hits give low values
[16] = S. cerevisiae deletion strains, locus YML094W, strain GIM5, hits give low values
[17] = S. cerevisiae deletion strains, locus YMR219W, strain ESC1, hits give low values
[18] = S. cerevisiae deletion strains, locus YMR263W, strain SAP30, hits give low values
[19] = S. cerevisiae deletion strains, locus YNL153C, strain GIM3, hits give low values
[20] = S. cerevisiae deletion strains, locus YNL298W, strain CLA4 (second series), hits give low values
[21] = S. cerevisiae deletion strains, locus YNL322C, strain KRE1, hits give low values
[22] = S. cerevisiae deletion strains, locus YNR030W, strain Alg12, hits give low values
[23] = S. cerevisiae deletion strains, locus YOL006C, strain TOP1, hits give low values
[24] = S. cerevisiae deletion strains, locus YPL055C, strain LGE1, hits give low values
[25] = S. cerevisiae deletion strains, locus YPL241C, strain CIN2, hits give low values
[26] = S. cerevisiae deletion strains, locus YPR135W, strain CTF4, hits give low values
[27] = S. cerevisiae deletion strains, locus YJL187C, strain SWE1, hits give low values
[28] = S. cerevisiae deletion strains, locus YCL061C, strain MRC1, hits give low values

Measured: normalized growth

COC(=O)/C(=C/N(C)C)Sc1cc(C)c(Cl)cc1Cl
active: [8] 0.296 | S. cerevisiae deletion strains, locus YKL190W, strain CNB1, hits give low values 0.91 | [12] 0.622 | [15] 0.587 | [21] 0.933
inactive: [1] 0.945 | [2] 0.968 | [3] 1.01 | [4] 0.983 | [5] 0.958 | [6] 0.951 | [7] 0.979 | [9] 0.939 | [10] 0.983 | [11] 0.935 | [13] 0.939 | [14] 0.91 | [16] 0.914 | [17] 0.959 | [18] 0.946 | [19] 0.992 | [20] 0.925 | [22] 0.942 | [23] 0.978 | [24] 0.922 | [25] 0.947 | [26] 0.747

Cc1ccc(-c2csc(-c3ccc(Cl)cc3)n2)c(C)c1
active: [8] 0.611 | [14] 0.753 | [23] 0.686
inactive: [1] 0.979 | [2] 0.978 | [3] 0.968 | [5] 0.987 | [6] 0.914 | [7] 0.989 | [9] 0.956 | [27] 0.994 | [10] 0.994 | [11] 1.01 | [12] 0.926 | [13] 0.988 | [15] 0.952 | [16] 0.9 | [17] 0.998 | [18] 1.01 | [19] 1.01 | [20] 0.908 | [21] 0.987 | [22] 0.949 | [24] 0.968 | [25] 1.1 | [26] 0.772

Cc1ccc2nc(-c3ccc(Cl)cc3)cn2c1
inactive: S. cerevisiae deletion strains, locus YAR019C, strain CDC15, hits give low values 0.961 | S. cerevisiae deletion strains, locus YBL105C, strain PKC1, hits give low values 0.97 | S. cerevisiae deletion strains, locus YBR135W, strain CKS1, hits give low values 0.968 | S. cerevisiae deletion strains, locus YBR136W, strain MEC1, hits give low values 0.968 | S. cerevisiae deletion strains, locus YBR160W, strain CDC28, hits give low values 0.954 | S. cerevisiae deletion strains, locus YDL017W, strain CDC7, hits give low values 0.964 | S. cerevisiae deletion strains, locus YDL028C, strain MPS1, hits give low values 0.974 | [3] 0.969 | S. cerevisiae deletion strains, locus YDL108W, strain KIN28, hits give low values 0.971 | S. cerevisiae deletion strains, locus YDL132W, strain cdc53, hits give low values 0.962 | S. cerevisiae deletion strains, locus YDL214C, strain PRR2, hits give low values 0.95 | S. cerevisiae deletion strains, locus YDR052C, strain DBF4, hits give low values 0.972 | S. cerevisiae deletion strains, locus YDR054C, strain cdc34, hits give low values 0.949 | S. cerevisiae deletion strains, locus YDR226W, strain ADK1, hits give low values 0.959 | S. cerevisiae deletion strains, locus YDR477W, strain SNF1, hits give low values 0.933 | S. cerevisiae deletion strains, locus YER123W, strain YCK3, hits give low values 0.89 | S. cerevisiae deletion strains, locus YER133W, strain GLC7, hits give low values 0.923 | S. cerevisiae deletion strains, locus YFL009W, strain cdc4, hits give low values 0.967 | S. cerevisiae deletion strains, locus YFL029C, strain CAK1, hits give low values 0.956 | S. cerevisiae deletion strains, locus YFR003C, strain YPI1, hits give low values 0.97 | S. cerevisiae deletion strains, locus YFR019W, strain FAB1, hits give low values 0.944 | S. cerevisiae deletion strains, locus YFR028C, strain CDC14, hits give low values 0.958 | S. cerevisiae deletion strains, locus YGR040W, strain KSS1, hits give low values 0.911 | S. cerevisiae deletion strains, locus YGR052W, strain FMP48, hits give low values 0.974 | S. cerevisiae deletion strains, locus YGR092W, strain DBF2, hits give low values 0.903 | [8] 0.889 | S. cerevisiae deletion strains, locus YHR079C, strain IRE1, hits give low values 0.936 | S. cerevisiae deletion strains, locus YHR082C, strain KSP1, hits give low values 1 | S. cerevisiae deletion strains, locus YHR205W, strain SCH9, hits give low values 0.966 | S. cerevisiae deletion strains, locus YIL147C, strain SLN1, hits give low values 0.975 | S. cerevisiae deletion strains, locus YJL095W, strain BCK1, hits give low values 0.948 | S. cerevisiae deletion strains, locus YJL128C, strain PBS2, hits give low values 0.966 | S. cerevisiae deletion strains, locus YJL157C, strain FAR1, hits give low values 0.92 | S. cerevisiae deletion strains, locus YJR016C, strain ILV3, hits give low values 0.97 | S. cerevisiae deletion strains, locus YJR066W, strain TOR1 (second series), hits give low values 0.937 | S. cerevisiae deletion strains, locus YJR066W, strain TOR1, hits give low values 0.953 | S. cerevisiae deletion strains, locus YKL048C, strain ELM1, hits give low values 0.956 | S. cerevisiae deletion strains, locus YKL067W, strain YNK1, hits give low values 0.936 | S. cerevisiae deletion strains, locus YKL101W, strain HSL1, hits give low values 0.953 | S. cerevisiae deletion strains, locus YKL193C, strain SDS22, hits give low values 0.961 | S. cerevisiae deletion strains, locus YKL203C, strain TOR2, hits give low values 0.97 | S. cerevisiae deletion strains, locus YLR113W, strain HOG1, hits give low values 0.906 | S. cerevisiae deletion strains, locus YLR133W, strain CKI1, hits give low values 0.953 | S. cerevisiae deletion strains, locus YLR403W, strain SFP1, hits give low values 0.93 | S. cerevisiae deletion strains, locus YML070W, strain DAK1, hits give low values 0.91 | S. cerevisiae deletion strains, locus YMR001C, strain CDC5, hits give low values 0.965 | S. cerevisiae deletion strains, locus YMR205C, strain PFK2 (second series), hits give low values 0.952 | S. cerevisiae deletion strains, locus YMR277W, strain FCP1, hits give low values 0.961 | S. cerevisiae deletion strains, locus YNL006W, strain LST8, hits give low values 0.962 | S. cerevisiae deletion strains, locus YNL020C, strain ARK1, hits give low values 0.946 | S. cerevisiae deletion strains, locus YNL161W, strain CBK1, hits give low values 0.961 | S. cerevisiae deletion strains, locus YNL183C, strain NPR1, hits give low values 0.928 | S. cerevisiae deletion strains, locus YNL207W, strain RIO2, hits give low values 0.97 | S. cerevisiae deletion strains, locus YNL222W, strain SSU72, hits give low values 0.958 | S. cerevisiae deletion strains, locus YNL307C, strain MCK1 (second series), hits give low values 0.907 | S. cerevisiae deletion strains, locus YOL078W, strain AVO1, hits give low values 0.97 | S. cerevisiae deletion strains, locus YOL136C, strain PFK27, hits give low values 0.921 | S. cerevisiae deletion strains, locus YOR061W, strain CKA2, hits give low values 0.948 | S. cerevisiae deletion strains, locus YOR119C, strain RIO1, hits give low values 0.982 | S. cerevisiae deletion strains, locus YOR231W, strain MKK1, hits give low values 0.884 | S. cerevisiae deletion strains, locus YOR329C, strain SCD5, hits give low values 0.969 | S. cerevisiae deletion strains, locus YPL031C, strain PHO85, hits give low values 0.949 | S. cerevisiae deletion strains, locus YPL153C, strain RAD53, hits give low values 0.899 | S. cerevisiae deletion strains, locus YPL204W, strain HRR25, hits give low values 0.9 | S. cerevisiae deletion strains, locus YPL209C, strain IPL1, hits give low values 0.959 | S. cerevisiae deletion strains, locus YPL256C, strain CLN2, hits give low values 0.909 | S. cerevisiae deletion strains, locus YPR025C, strain CCL1, hits give low values 0.969 | S. cerevisiae deletion strains, locus YPR106W, strain ISR1, hits give low values 0.964 | S. cerevisiae deletion strains, locus YPR111W, strain DBF20, hits give low values 0.96 | S. cerevisiae deletion strains, strain NNK1, hits give low values 0.986 | S. cerevisiae deletion strains, strain TSCII, hits give low values 0.959

CC(C)(C)c1cc(-c2csc(-c3ccc(Cl)cc3)n2)cc(C(C)(C)C)c1O
active: [14] 1.22 [resistant]
inactive: [1] 1 | [2] 1.02 | [28] 1.01 | [3] 1.02 | [4] 1.02 | [5] 0.943 | [6] 1.03 | [7] 1.01 | [8] 1.09 | [9] 1.01 | [27] 1.02 | [10] 1.01 | [11] 1.03 | [12] 1.09 | [13] 1.02 | [15] 1.05 | [16] 1.03 | [17] 1.01 | [18] 0.96 | [19] 1 | [20] 1.04 | [21] 1.01 | [22] 1.03 | [23] 1.18 | [24] 0.911 | [25] 1.01 | [26] 1.07 | S. cerevisiae strains, strain wild type, hits give low values 1.02

CC(C)(C)c1ccc(-c2nc(-c3cc(C(C)(C)C)c(O)c(C(C)(C)C)c3)cs2)cc1
inactive: [1] 1.01 | [2] 1 | [28] 1.03 | [3] 1.02 | [4] 1.02 | [5] 0.912 | [6] 1.03 | [7] 1.02 | [8] 1.09 | [9] 1.01 | [27] 1.01 | [10] 1.01 | [11] 1.03 | [12] 1.08 | [13] 1.01 | [14] 1.21 | [15] 1.04 | [16] 1.03 | [17] 1.01 | [18] 0.947 | [19] 0.988 | [20] 1.05 | [21] 1.01 | [22] 1.03 | [24] 1.17 | [25] 1.13 | [26] 1.07
